UGM FP inh – Mtb UDP-galactopyranose mutase inhibition. P9WIQ1. purified UGM, fluorescence polarization probe displacement. inhibition, % at 10 µM. 320,000 compounds, 0.06% hits. AID 504406; in the data active = inhibition above about 10%, passing the limit was not always enough
TcdB GH inh – TcdB glycohydrolase inhibition | TcdB glycohydrolase enzymatic assay, plate reader | inhibition, % at 9.99 µM | AID 652162 | 350,000 compounds, 0.24% hits; in the data active = inhibition above about 10%
Target sequence (P18177 whole entry, looked up): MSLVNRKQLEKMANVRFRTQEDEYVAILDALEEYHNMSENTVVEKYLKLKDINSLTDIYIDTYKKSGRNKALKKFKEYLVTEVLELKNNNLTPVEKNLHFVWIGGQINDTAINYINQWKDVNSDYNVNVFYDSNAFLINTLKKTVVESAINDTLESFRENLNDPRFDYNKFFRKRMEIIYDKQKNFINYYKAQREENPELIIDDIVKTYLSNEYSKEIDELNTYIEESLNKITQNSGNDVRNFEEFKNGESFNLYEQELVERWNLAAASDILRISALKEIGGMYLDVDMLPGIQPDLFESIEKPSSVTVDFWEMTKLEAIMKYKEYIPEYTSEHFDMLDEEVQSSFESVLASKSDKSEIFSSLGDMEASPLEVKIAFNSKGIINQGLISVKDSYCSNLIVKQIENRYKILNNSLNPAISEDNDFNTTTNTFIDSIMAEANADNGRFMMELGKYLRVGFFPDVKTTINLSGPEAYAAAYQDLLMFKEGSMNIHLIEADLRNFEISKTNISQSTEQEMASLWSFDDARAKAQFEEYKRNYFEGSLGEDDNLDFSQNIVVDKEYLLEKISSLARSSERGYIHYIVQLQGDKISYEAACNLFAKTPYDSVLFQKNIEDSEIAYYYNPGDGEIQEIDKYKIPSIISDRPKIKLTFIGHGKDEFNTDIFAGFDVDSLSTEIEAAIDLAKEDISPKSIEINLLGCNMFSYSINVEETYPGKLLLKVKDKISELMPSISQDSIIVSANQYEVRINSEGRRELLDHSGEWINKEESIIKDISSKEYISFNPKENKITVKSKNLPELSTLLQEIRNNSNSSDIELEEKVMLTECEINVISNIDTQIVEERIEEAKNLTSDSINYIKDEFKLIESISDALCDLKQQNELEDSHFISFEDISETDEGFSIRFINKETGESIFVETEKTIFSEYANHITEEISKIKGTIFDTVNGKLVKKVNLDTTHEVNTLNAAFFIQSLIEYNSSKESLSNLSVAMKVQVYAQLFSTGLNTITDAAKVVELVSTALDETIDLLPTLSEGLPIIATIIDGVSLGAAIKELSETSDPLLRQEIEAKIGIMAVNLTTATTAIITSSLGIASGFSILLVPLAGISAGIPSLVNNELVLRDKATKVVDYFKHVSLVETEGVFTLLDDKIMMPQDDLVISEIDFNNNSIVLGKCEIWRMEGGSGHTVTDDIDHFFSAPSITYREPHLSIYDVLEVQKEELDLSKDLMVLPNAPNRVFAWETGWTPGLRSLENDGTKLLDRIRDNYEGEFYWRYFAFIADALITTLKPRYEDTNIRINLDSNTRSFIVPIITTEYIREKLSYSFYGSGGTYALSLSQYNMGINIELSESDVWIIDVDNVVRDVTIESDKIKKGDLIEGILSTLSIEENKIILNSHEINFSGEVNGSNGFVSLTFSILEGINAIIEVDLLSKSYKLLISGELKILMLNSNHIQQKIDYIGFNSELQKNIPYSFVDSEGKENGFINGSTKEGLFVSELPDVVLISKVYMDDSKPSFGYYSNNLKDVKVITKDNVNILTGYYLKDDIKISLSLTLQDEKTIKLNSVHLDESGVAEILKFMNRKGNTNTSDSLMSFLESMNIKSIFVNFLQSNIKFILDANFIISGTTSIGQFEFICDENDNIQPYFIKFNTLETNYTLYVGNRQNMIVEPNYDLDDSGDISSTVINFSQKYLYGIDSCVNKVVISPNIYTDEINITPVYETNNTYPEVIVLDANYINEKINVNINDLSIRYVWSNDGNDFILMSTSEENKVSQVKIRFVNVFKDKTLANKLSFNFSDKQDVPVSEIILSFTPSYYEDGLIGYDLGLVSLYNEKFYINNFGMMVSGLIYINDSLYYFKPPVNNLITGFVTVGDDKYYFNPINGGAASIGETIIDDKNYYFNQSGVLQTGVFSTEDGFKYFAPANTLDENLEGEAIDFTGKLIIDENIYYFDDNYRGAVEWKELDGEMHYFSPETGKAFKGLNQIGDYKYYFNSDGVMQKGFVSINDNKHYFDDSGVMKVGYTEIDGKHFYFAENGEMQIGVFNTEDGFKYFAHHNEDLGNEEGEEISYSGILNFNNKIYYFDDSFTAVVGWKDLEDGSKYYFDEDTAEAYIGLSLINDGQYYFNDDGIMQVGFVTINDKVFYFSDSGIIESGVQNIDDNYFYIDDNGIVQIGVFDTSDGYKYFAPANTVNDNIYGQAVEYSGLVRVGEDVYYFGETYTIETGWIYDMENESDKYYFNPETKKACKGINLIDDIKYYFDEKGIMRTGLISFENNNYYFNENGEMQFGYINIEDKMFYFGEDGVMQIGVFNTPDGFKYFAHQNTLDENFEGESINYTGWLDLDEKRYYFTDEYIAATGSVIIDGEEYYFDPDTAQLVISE
Rv3671c inh – inhibitors of M. tuberculosis serine protease Rv3671c | inhibition, % at 5.96 µM | P9WHR9 | AID 2606 | 320,000 compounds, 0.048% hits; in the data active = inhibition above about 38%;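 also: extracellular domain of Rv3671c used as enzyme; 0% = enzyme with DMSO and 100% = no enzyme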
RecA splice inh – blocks M. tuberculosis RecA intein splicing. P9WHJ3. cell-free RecA intein splicing, fluorescence. inhibition, % (concentration not given with the values). 290,000 compounds, 0.75% hits; in the data active = inhibition above about 30%;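 also: 0% = vehicle wells and 100% = reference inhibitor control wells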
MazEF act – MazEF (E. coli) toxin RNase activation; FAM/BHQ RNA-DNA oligo cleavage fluorescence, 5 h; activation, % at 20 µM; 350,000 compounds, 0.32% hits; P0AE70; in the data active = activation above about 50%
Mtb betalactam – beta-lactam sensitization of Mtb H37Rv; AID 434955; M. tuberculosis H37Rv growth with meropenem, percent inhibition; inhibition, % at 25 µM; 330,000 compounds, 0.27% hits;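 also: growth measured after seven days incubation then overnight dye step; 0% = bacteria only wells and 100% = bacteria with antibiotic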
GFP chromo cs – counter-screen: blocks GFP chromophore formation. shares compounds with RecA splice inh. cell-free GFP chromophore formation, fluorescence. EC50, µM. 2,100 compounds, 83% hits
The depositor's hits bear a star; ? = inconclusive; / = no result given. This is a sample that favours compounds with a hit; in the whole collection about 0.97% have one here. Unless noted, no rule for the calls is given here.

SMILES | UGM FP inh | TcdB GH inh | Rv3671c inh | RecA splice inh | MazEF act | Mtb betalactam | GFP chromo cs
Cc1ccc(SCc2[nH]nc3c2C(c2ccc(C)o2)C(C#N)=C(N)O3)cc1 (configuration not stated) | 5 | -2 | -43 | 37* | -2 | ? | >12
Cc1ccc(S(=O)(=O)NCC[C@@H]2CC[C@@H](NC(=O)Nc3cccc(F)c3)[C@@H](CO)O2)cc1 | / | 1 | / | / | / | / | /
O=[N+]([O-])c1ccc(O)c(C=Nc2cccc3ccccc23)c1 | -2 | 1 | -1 | 2 | 5 | 20 | /
CCC(=O)N1N=C(c2c(O)n(C)c(=O)n(C)c2=O)CC1c1ccccc1 (configuration not stated) | -2 | 0 | -7 | 12 | -1 | 90 | /
CN1CCN(C2=C(Cl)C(=O)N(c3ccc(Cl)cc3)C2=O)CC1 | -1 | / | 1 | 33* | -8 | 49 | 0.16*
COCCCNC(=O)/C(C#N)=C/c1cccc(NC(=O)c2ccccc2Cl)c1 | -1 | / | -6 | 6 | -2 | -3 | /
Cc1nc2ccccc2c2c1C(=O)N(C)C2=O | -2 | 1 | 7 | 58* | 3 | 0 | 18*
O=C(Oc1ccccc1C(=O)Nc1ccccc1)c1ccccc1Br | -1 | -8 | 20 | 54* | -3 | 7 | 36*
C[C@@H]1CN([C@@H](C)CO)S(=O)(=O)c2ccc(-c3cncnc3)cc2O[C@H]1CN(C)C(=O)C1CCCCC1 | / | 2 | / | / | / | / | /
COc1cc(OC)cc(C(=O)N/N=C(\C)CC(=O)Nc2ccccn2)c1 | -1 | 1 | 8 | 56* | 1 | -2 | 24*
CC1=NN(c2ccccc2)C(=O)C1 | 1 | -1 | -151 | 89* | -2 | 4 | 3.1*
Cc1noc(C)c1NC(=O)N(C)C[C@@H]1OCCCC[C@@H](C)Oc2ccc(NC(=O)Cc3ccccc3)cc2C(=O)N([C@H](C)CO)C[C@H]1C | / | 2 | / | / | / | / | /
O=C(Cc1ccc(Cl)cc1)NCCCn1ccnc1 | -1 | / | -5 | 4 | -5 | -3 | /
COc1cc(C(C(=O)NC2CCCCC2)N(CCN2CCOCC2)C(=O)C2COc3ccccc3O2)cc(OC)c1OC (configuration not stated) | 2 | 0 | -2 | 47* | 10 | -1 | >38
Cc1ccc(C(c2c(C)[nH][nH]c2=O)c2c(C)[nH][nH]c2=O)cc1[N+](=O)[O-] | -3 | / | -7 | 99* | -3 | -1 | 0.49*
COc1ccc(-n2cc3c(-c4cccc(Br)c4)nnc(C)c3n2)cc1 | 0 | 0 | -12 | 14 | 52* | 81 | /
O=C(NCCN1CCC2(CC1)C(=O)NCN2c1ccccc1)c1ccc(F)cc1 | / | 0 | / | / | / | / | /
CCC(=O)N(C1=C(NC)C(=O)c2ccccc2C1=O)C(C)C | 1 | 0 | -38 | 45* | 4 | 5 | 39*
CC[n+]1ccc2cc(OC)c(OC)cc2c1Cc1ccc(OC)c(OC)c1 | 2 | / | -8 | 51* | -19 | -5 | >38
Cc1[nH][nH]c(=O)c1C(c1ccc(-c2ccc(Cl)c(C(=O)O)c2)o1)c1c(C)[nH][nH]c1=O | / | -3 | / | / | 7 | / | /
Cc1nc2ccc([N+](=O)[O-])cc2nc1C | -1 | -1 | 10 | -1 | 5 | 4 | /
CNC[C@@H]1Oc2ccc(NC(=O)CCCN(C)C)cc2C(=O)N([C@H](C)CO)C[C@H]1C | / | -1 | / | / | / | / | /
COC[C@H]1OC(=O)c2coc3c2[C@@]1(C)C1=C(C3=O)[C@@H]2CCC(=O)[C@@]2(C)C[C@H]1OC(C)=O | / | -5 | / | / | 67* | / | /
CCOC(=O)C1=C(C)N(c2ccc(OC)cc2)C(=O)/C1=C\c1ccc(O)c(OCC)c1 | -5 | -3 | 6 | 5 | 5 | -3 | /
COc1ccc(-c2nc3ccccc3n2Cc2ccccc2)cc1 | 2 | / | -4 | 7 | 6 | 50 | /
SMILES | UGM FP inh | TcdB GH inh | Rv3671c inh | RecA splice inh | MazEF act | Mtb betalactam | GFP chromo cs
CCc1ccc(C2=NN(S(C)(=O)=O)C(c3cccs3)C2)cc1 (configuration not stated) | 0 | / | -14 | -4 | 283* | 3 | /
C[C@@H]1CN([C@H](C)CO)C(=O)c2cc(NC(=O)CCC(F)(F)F)ccc2O[C@@H](C)CCCCO[C@H]1CN(C)C(=O)Nc1ccc2c(c1)OCO2 | / | -1 | / | / | / | / | /
N#CC1=C(N)Oc2n[nH]c(-c3ccccc3)c2C1c1cccnc1 (configuration not stated) | 1 | / | -10 | 80* | 2 | 6 | 17*
CCc1nc(N2CCN(C(=O)CCl)CC2)c2c3c(sc2n1)CC(C)CC3 (configuration not stated) | 2 | 0 | -8 | 87* | 0 | 101 | 2.6*
COc1ccc(S(=O)(=O)Nc2ccc3c(c2)CC(=O)N([C@H](C)CO)C[C@H](C)[C@@H](CN(C)S(C)(=O)=O)O3)cc1 | / | -1 | / | / | / | / | /
C[C@H](CO)N1C[C@H](C)[C@H](CN(C)Cc2ccc3c(c2)OCO3)Oc2ccc(NC(=O)C3CC3)cc2C1=O | / | 1 | / | / | / | / | /
Oc1ccc2ccccc2c1C1Nc2cccc3cccc(c23)N1 | -2 | -1 | -5 | -2 | 11 | 96 | /
Cc1ccc(-n2nc(C)c3c2OC(N)=C(C#N)C3c2ccc(C)o2)cc1 (configuration not stated) | 0 | -2 | -13 | 80* | 4 | -6 | 17*
CO[C@@H]1CN(C)C(=O)c2cc(NS(=O)(=O)c3ccccc3)ccc2OC[C@@H](C)N(Cc2ccccn2)C[C@H]1C | / | 1 | / | / | / | / | /
CC(=O)Nc1ccc2c(c1)C(=O)N(C)[C@@H]1CC[C@H](CC(=O)NCc3ccc(Cl)cc3)O[C@@H]1CO2 | / | 1 | / | / | / | / | /
Nc1ccc2nc(Cc3ccccc3)[nH]c2c1 | 2 | 5 | -16 | 30* | 8 | -1 | >38
N#C/C(=C/c1ccncc1)c1nc2ccccc2s1 | -3 | 0 | -14 | 74* | 39 | -3 | 22*
Cc1noc(C)c1S(=O)(=O)N(C)C[C@@H]1Oc2ccc(NS(=O)(=O)c3ccc(Cl)cc3)cc2CC(=O)N([C@H](C)CO)C[C@@H]1C | / | 5 | / | / | / | / | /
CC(C)C1C(C#N)=C(N)Oc2n[nH]c(-c3ccccc3)c21 (configuration not stated) | 0 | / | -8 | 8 | 8 | -12 | /
C/C(=C\c1ccco1)C1C(C#N)=C(N)Oc2n[nH]c(-c3ccccc3)c21 (configuration not stated) | 0 | / | 3 | 77* | -6 | -1 | 18*
O=c1oc2cc(Oc3ccc(C(F)(F)F)cc3[N+](=O)[O-])ccc2c2c1CCC2 | -1 | -1 | -6 | -4 | -1 | 6 | /
CC(C)c1nnc(NC(=O)CCS(=O)(=O)c2nc(-c3cccs3)cc(C(F)(F)F)n2)s1 | -1 | / | -10 | 32* | -4 | 7 | >38
Cc1cc(C(=O)Cn2ncc(Cl)c(Cl)c2=O)c(C)n1CC(F)(F)F | -3 | 0 | -3 | 36* | 7 | 100 | 6*
COCC(=O)Nc1ccc2c(c1)C(=O)N(C)C[C@@H](OC)[C@H](C)CN(Cc1ccccc1F)[C@@H](C)CO2 | / | 0 | / | / | / | / | /
